# Laboratory results as given in ChEMBL document CHEMBL3988442, “University of Dundee, Small-Polar-MMV Screening Library” (2021).
# Among all 48,000 compounds or so, about 13,000 (27%) showed an effect of 50% or more. Some of the results follow.
# System: Wolbachia pipientis
# Test: Anti-Wolbachia Cell-Based Screen
# Assay type: functional
# Set-up: scale not given: in the data most compounds retested in dose-response had high values
# Conditions: 5 µM
row,Compound,Percent Effect [%]
1,CCOCC1c2c(ncn2C)CCN1C(=O)c1cnc(C)cn1.O=C(O)C(F)(F)F (configuration not stated),107
2,CC(=O)c1cccc(OCCCC(=O)N(C)Cc2ccccn2)c1,14.18
3,COc1cccc(CNC(=O)CCNS(=O)(=O)c2ccc(C)cc2)c1,91.68
4,CCc1ccc(C(=O)O)cc1S(=O)(=O)N(C)c1cccc(C)c1,-14.76
5,O=C(Cn1c(=O)nc2n1C(=O)N(c1ccccc1)C2)Nc1ccccc1,2.08
6,CCCC(=O)N1CCC(c2cc3cccnc3c(O)n2)CC1,125.1
7,CN1CCC(NC(=O)c2cc(C3CCCCC3)nc3ccccc23)CC1,113.5
8,Cc1cc(N(C)Cc2cc(C(C)(C)C)n[nH]2)nc(-c2cccnc2)n1,-3.665
9,Cc1nc(CN2CCCC(NCc3ccc4c(c3)CCO4)C2)no1 (configuration not stated),109.8
10,Cc1cccc(NC(=O)N2CCCn3cnc(CN(C)C(C)C)c3C2)c1.O=C(O)C(F)(F)F,110.9
11,COCCN1CCN(CC(C)(O)c2cccc(C(F)(F)F)c2)CC1 (configuration not stated),78.04
12,O=C(O)CC(O)(CC(=O)O)C(=O)O.c1ccc(CC2CCN(Cc3ccnc(-c4cccnc4)n3)CC2)cc1,2.968
13,CN(Cc1noc2c1CCCC2)C(=O)Cn1cnc2ccccc2c1=O,0.7727
14,NC1(CNC(=O)c2cc3ccccc3[nH]2)CCCC1,106.9
15,Cc1nc(CN(C)C2CCN(CCCOc3ccc(F)cc3)C2)no1 (configuration not stated),112.3
16,CCCn1ncnc1C(C)NC(=O)C1CCN(C(=O)C2CC2)CC1 (configuration not stated),-8.242
17,CC(C)c1cc2c(s1)NC(c1ccccn1)NC2=O (configuration not stated),80.13
18,COc1cc2ccn(CCCO)c(=O)c2cc1F,-13.96
19,Cc1[nH]c2c(F)cccc2c1CC(=O)NCc1csc(N(C)C)n1,-5.819
20,Cc1ccc2c(n1)N(CCn1cccn1)CCN(CC1CC1)C2.O=C(O)C(F)(F)F.O=C(O)C(F)(F)F,102.9
21,COc1ncnc2c1CCN(Cc1nccs1)CC2.O=C(O)C(F)(F)F,2.06
22,CCC(C)C(=O)NCc1ccc(-n2cncn2)nc1 (configuration not stated),-5.498

row,Compound,Percent Effect [%]
1,CC(NCCCC#N)c1ccc(-c2ccncc2)cc1 (configuration not stated),-12.76
2,CC(C)Oc1ncccc1CNC(=O)NC(C)c1cccs1 (configuration not stated),104.4
3,Cc1ccc(C(=O)N2CCN3C[C@H](Oc4cccc(F)c4)C[C@H]3C2)cn1.O=C(O)C(F)(F)F.O=C(O)C(F)(F)F,3.581
4,O=C(NCC1CC1)C1=NOC2(CCN(Cc3ccc4c(c3)OCO4)C2)C1 (configuration not stated),-22.77
5,CC(CCc1ccccc1)NC(=O)CNCCCN(C)C.O=C(O)C(=O)O (configuration not stated),-3.27
6,Cc1cnc(CN2CCOC(CN(C)c3cccnn3)C2)cn1 (configuration not stated),10.01
7,Cc1ncc2c(c1CNC(=O)C1(c3ccc(F)cc3)CC1)CCNC2,13.15
8,Cc1nccn1CCCN1CCCC(c2ccccc2)C1 (configuration not stated),96.96
9,Cc1cc(F)ccc1NC(=O)Cn1cc(C(=O)O)ccc1=O,-9.145
10,CC(=O)c1cc(CC(=O)N2CCCC2c2nc(C(C)C)no2)cs1 (configuration not stated),-13.65
11,CC(C)N1CCC(NCc2cccnc2N(C)Cc2ccccc2)CC1,-0.8543
12,Cc1ccc(C(=O)N(CC(=O)O)CC(C)C)cc1F,102.6
13,CCN(CC)C(=O)CN1CCC(c2nc(C)c3c(n2)N(C)CCC3)CC1,126.4
14,COc1ccccc1CC(=O)N1CCCC(c2nccn2CC(N)=O)C1 (configuration not stated),0.4607
15,CCCc1cc(C(=O)Nc2nc(SC)ns2)[nH]n1,-43.27
16,CCc1ccc(OCC(O)CN2CCN(CCO)CC2)cc1.Cl.Cl (configuration not stated),85.64
17,O=S(=O)(Nc1cn[nH]c1)c1ccc(F)c(Br)c1,-20.95
18,CNC(=O)c1nc(CN2CCOC(C(F)(F)F)C2)no1 (configuration not stated),-14.11
19,COCCN1CCN(Cc2ccc(Cl)cc2)[C@H]2CS(=O)(=O)C[C@H]21,3.262
20,Cn1cc(CNCCc2nccs2)c(-c2cccnc2)n1,5.46
21,Cc1ccc(C(=O)NCC(C)Cn2ccnc2C)c(=O)[nH]1 (configuration not stated),-21.01
22,COc1ccc2c(C)c(C(=O)NC3CCCOC3)oc2c1 (configuration not stated),-7.174

row,Compound,Percent Effect [%]
1,Cc1nc(CC2CCCN(Cc3nc4ccccc4c(=O)[nH]3)C2)no1 (configuration not stated),-3.308
2,COc1ccc(F)cc1S(=O)(=O)N1CCC(Oc2ccc(Cl)cn2)CC1,-6.405
3,Cc1nn(C)c(C)c1CC(=O)N1CCCC(n2ccnc2C)C1 (configuration not stated),103.8
4,COc1ccc(CN2C[C@@H]3CCCO[C@@H]3[C@H](NC(=O)CC3CC3)C2)cc1,-5.236
5,O=C(O)[C@@H]1CN(Cc2cnc(C3CCCCC3)nc2)C[C@H]1C1CC1,0.2506
6,Cc1nc([C@@H]2C[C@@H]3CCN(C(=O)Cc4ccsc4)C[C@H]3O2)no1,-14.45
7,Cc1ccc(CN(C)C(C(=O)O)c2ccc3c(c2)OCO3)o1 (configuration not stated),114
8,CN(C)S(=O)(=O)c1ccc(CNC(=O)C2CC2)cc1,8.545
9,COC(=O)C1=NOC(Cc2cc(OC)c3c(c2)OCO3)C1 (configuration not stated),94.65
10,Cc1cnc2c(c1NCc1ccncc1)c(=O)n(C)c(=O)n2C,-24.16
11,Cc1cnccc1-n1nc(C(C)C)nc1CCN(C)S(C)(=O)=O,-12.77
12,CSCC[C@@H](CO)n1ccnc1-c1ccncc1,-26.42
13,Cc1cccc2[nH]c(C3CCN(C(=O)c4cccnn4)CC3)nc12,19.31
14,CC1Cc2ccccc2N1Cc1occc1C(=O)NCC(=O)N(C)C (configuration not stated),-8.438
15,COc1cc(F)c(C(=O)NCc2ccon2)c(F)c1,-19.7
16,Cc1oc(-c2ccsc2)nc1CN1CC[C@@H]2CCCC[C@H]2C1,16.57
17,N#CCSCCCN1CCCC(C(=O)N2CCCCCC2)C1 (configuration not stated),8.122
18,Cc1ccc(C(=O)N2CCC(c3nccn3Cc3ccncc3)CC2)s1,-4.938
19,CCC[C@@H]1CN(C(=O)c2ccccc2-c2ccccc2)C[C@H]1N(C)C,-11.45
20,Cc1ccccc1CS(=O)(=O)CC(=O)N(C)Cc1cccc(F)c1,-33.07
21,CNC(=O)CC1CC2(CCN(Cc3nccs3)CC2)c2ccccc21.O=C(O)C(F)(F)F (configuration not stated),-2.085
22,CC1CCN(C(CNC(=O)Cn2cccn2)c2cccs2)CC1 (configuration not stated),-3.451

row,Compound,Percent Effect [%]
1,N#Cc1cccc(N2CCC3(CCC(=O)N(CC4CCCO4)C3)CC2)n1 (configuration not stated),-19.35
2,O=c1ccc(-c2ccccc2F)nn1CN1CCCCCC1,147.7
3,CCOCC(=O)N1CC(=O)Nc2cc(Br)ccc21,-5.264
4,CCC(CNC(C)=O)(OC)c1ccccc1 (configuration not stated),-7.237
5,CC(C#N)CNC(=O)Nc1ccc(Br)cc1 (configuration not stated),-11.38
6,Cc1ccc(OC2(C(=O)O)CCN(C/C=C/c3ccco3)CC2)cc1,-1.713
7,COc1ccc2c(c1)CCCN(C(C)C(=O)NC(N)=O)C2 (configuration not stated),-1.078
8,CCOCC1CN(S(=O)(=O)c2ccccc2)Cc2nccn2C1 (configuration not stated),89.2
9,CCCc1nc(CN(C)CC2CCN(CCO)CC2)no1,-5.007
10,CCOC(=O)C1CCN(C(=O)c2cc(Br)ccc2-n2cnnn2)CC1,129.1
11,CC1CN(c2ccc(C#N)cn2)CCN1c1ccc2nncn2n1 (configuration not stated),-4.12
12,Nc1cc(-c2cccs2)nn(CC(=O)N2CCc3ccccc32)c1=O,164.1
13,O=C(CCc1cn[nH]c1)N1C[C@H](CO)C[C@H](CN2CCOCC2)C1,-1.636
14,CCCN1CCC(Nc2nc(CC)ns2)CC1,-19.08
15,Cc1ccc(F)cc1S(=O)(=O)N(C)CC(N)=O,2.56
16,CC(=O)N1CC(=O)N(c2ccccc2)CC12CCN(CC1CC1)C2.O=C(O)C(F)(F)F (configuration not stated),-3.194
17,CN(C)C(=O)Cn1c2c(ccc1=O)CC(NCc1ccoc1)CC2.O=C(O)C(F)(F)F (configuration not stated),-9.512
18,CN(C)C(=O)NC1COC2(CCN(Cc3nccn3C)CC2)C1 (configuration not stated),15.08
19,CC(=O)NCC(=O)N1Cc2nc(COCc3csc(C)n3)oc2C1,5.619
20,CCNC(=O)NC(=O)CN1CCOC(c2ccc(Br)cc2)C1 (configuration not stated),-12.38
21,O=C1CN(C(=O)C2CCCCC2)CC(O)CN1Cc1ccco1 (configuration not stated),88.46
22,CC(C)n1ccnc1CN1CCOC(C)(C(=O)N2CCOCC2)C1 (configuration not stated),127.3

row,Compound,Percent Effect [%]
1,Cc1noc(CN2CC(=O)N(C)c3ccccc3C2=O)n1,12.92
2,CC(C(=O)NC1(C#N)CCCCC1)N1CCc2c(ncn2C2CC2)C1 (configuration not stated),2.173
3,COCC(C)(C#N)NC(=O)COc1ccccc1Br (configuration not stated),-5.931
4,Cn1cnc(-c2nc(C(=O)NC3CC3)c3ccccn23)c1,-8.322
5,COc1ccc(C2=CCN(C(=O)C3CCCN(C(C)=O)C3)CC2)cc1 (configuration not stated),109.7
6,Cc1nc(CN2CCCC(NCCOc3ccccc3)C2)no1 (configuration not stated),-9.342
7,Cc1cc(CNCC2(O)CCCN(CCCc3ccccc3)C2=O)n[nH]1 (configuration not stated),11
8,COC(=O)NCC(=O)NC1CC(C)(C)Cc2oc(C)cc21 (configuration not stated),-2.578
9,CN(c1ncnc2sccc12)C1CCCN(c2cccnn2)C1 (configuration not stated),17
10,Cc1ccc(NC(=O)NC(C)C(=O)N2CCS(=O)(=O)CC2)cc1 (configuration not stated),-2.937
11,Cc1ccc(C(=O)N2C[C@@H]3C[C@@H](c4nnc(C5CC5)o4)O[C@@H]3C2)s1,-0.8808
12,CO[C@@H]1CC[C@@H](N(C)C(=O)c2cn3cc(C)ccc3n2)[C@H]1O,56.83
13,Cc1ccc(CC(=O)N(CC2CN(C)CCO2)c2nccs2)cn1 (configuration not stated),90.15
14,CN(Cc1ccc([S+](C)[O-])cc1)c1ccc(Cl)cn1 (configuration not stated),-11.61
15,O=C(NCC1CCOC1)c1csc(-c2ccco2)n1 (configuration not stated),5.751
16,CC(C)C(=O)NCc1ccc(-n2cncn2)nc1,-6.912
17,CN(C)c1nccc(NC(=O)c2ccncc2)n1,2.726
18,COc1ccc(CN2CCNC(=O)CC2)cc1SC(F)(F)F,-6.808
19,Cc1nc(C)c(S(=O)(=O)NC(=O)c2sccc2C)s1,101.5
